Legend:
Test in all cases: DAPPL (digital affinity profiling via proximity ligation, sequencing); 10 mM Tris-HCl pH 7.5, 50 mM NaCl, 1 mM DTT, 4% glycerol, room temperature, 30 min; GST-TFs on glutathione beads, 16-mer random dsDNA library, 0.1% formaldehyde crosslink after washing; high values mean tight binding
[1] = target: T1, FLI1 (Homo sapiens, UniProt Q01543 1-452); conditions: protein: recombinant; tags: N-terminal GST; dsDNA, one strand shown
T1 sequence: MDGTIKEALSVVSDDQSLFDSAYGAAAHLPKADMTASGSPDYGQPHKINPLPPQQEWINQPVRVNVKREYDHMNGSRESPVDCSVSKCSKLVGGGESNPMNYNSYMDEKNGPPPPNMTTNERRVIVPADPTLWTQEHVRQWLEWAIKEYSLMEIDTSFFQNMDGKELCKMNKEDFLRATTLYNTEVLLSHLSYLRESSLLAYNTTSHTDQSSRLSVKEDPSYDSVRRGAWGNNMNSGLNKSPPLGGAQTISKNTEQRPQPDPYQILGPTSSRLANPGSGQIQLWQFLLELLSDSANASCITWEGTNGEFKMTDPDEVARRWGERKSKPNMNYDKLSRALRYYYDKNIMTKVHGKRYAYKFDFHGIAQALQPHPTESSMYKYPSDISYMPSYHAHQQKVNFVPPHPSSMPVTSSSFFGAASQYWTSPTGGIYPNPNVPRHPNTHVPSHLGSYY
Summary of the method: (§1)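 Pools were built from human transcription factors expressed in yeast as GST fusions, captured on glutathione beads and DNA-barcoded, along with a tag-only sample. Incubation with 200 nmole of a 16-mer random double-stranded DNA library lasted 30 min at room temperature in Tris/NaCl/DTT/glycerol buffer, and was followed by washing, 0.1% formaldehyde crosslinking, proximity ligation, PCR amplification and Illumina NextSeq500 sequencing. Binding signal is the quotient of each hexamer's read frequency for a factor and its frequency for the tag-only sample.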

[2] = target: T2, ELK1 (Homo sapiens, UniProt P19419 1-428); conditions: protein: recombinant; tags: N-terminal GST; dsDNA, one strand shown
T2 sequence: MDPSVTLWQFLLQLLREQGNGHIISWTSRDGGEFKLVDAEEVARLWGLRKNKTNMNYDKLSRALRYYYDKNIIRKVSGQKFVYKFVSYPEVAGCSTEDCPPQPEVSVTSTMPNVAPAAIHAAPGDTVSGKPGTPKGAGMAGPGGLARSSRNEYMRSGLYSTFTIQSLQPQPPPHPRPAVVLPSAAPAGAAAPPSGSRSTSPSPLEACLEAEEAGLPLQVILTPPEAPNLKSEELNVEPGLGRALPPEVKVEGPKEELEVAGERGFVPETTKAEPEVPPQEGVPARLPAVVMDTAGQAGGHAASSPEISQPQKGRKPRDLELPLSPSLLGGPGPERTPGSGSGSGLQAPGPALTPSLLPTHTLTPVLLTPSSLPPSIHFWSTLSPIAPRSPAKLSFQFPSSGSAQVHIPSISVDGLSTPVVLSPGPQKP
Summary of the method: as §1

[3] = target: T3, GABPA (Homo sapiens, UniProt Q06546 1-454); conditions: protein: recombinant; tags: N-terminal GST; dsDNA, one strand shown
T3 sequence: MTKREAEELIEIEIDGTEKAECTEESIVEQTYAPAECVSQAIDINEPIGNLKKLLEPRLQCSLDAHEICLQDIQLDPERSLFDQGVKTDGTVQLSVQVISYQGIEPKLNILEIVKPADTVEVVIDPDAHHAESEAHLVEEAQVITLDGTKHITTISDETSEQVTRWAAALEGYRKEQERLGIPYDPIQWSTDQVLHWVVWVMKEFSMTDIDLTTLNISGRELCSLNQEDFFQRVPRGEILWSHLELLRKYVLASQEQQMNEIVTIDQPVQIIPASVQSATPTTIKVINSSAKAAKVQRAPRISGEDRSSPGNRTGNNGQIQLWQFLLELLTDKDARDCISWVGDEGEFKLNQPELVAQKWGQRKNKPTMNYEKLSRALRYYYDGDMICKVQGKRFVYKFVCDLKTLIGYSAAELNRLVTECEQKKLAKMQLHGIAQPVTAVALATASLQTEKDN
Summary of the method: as §1

[4] = target: T4, ERG (Homo sapiens, UniProt P11308 1-479); conditions: protein: recombinant; tags: N-terminal GST; dsDNA, one strand shown
T4 sequence: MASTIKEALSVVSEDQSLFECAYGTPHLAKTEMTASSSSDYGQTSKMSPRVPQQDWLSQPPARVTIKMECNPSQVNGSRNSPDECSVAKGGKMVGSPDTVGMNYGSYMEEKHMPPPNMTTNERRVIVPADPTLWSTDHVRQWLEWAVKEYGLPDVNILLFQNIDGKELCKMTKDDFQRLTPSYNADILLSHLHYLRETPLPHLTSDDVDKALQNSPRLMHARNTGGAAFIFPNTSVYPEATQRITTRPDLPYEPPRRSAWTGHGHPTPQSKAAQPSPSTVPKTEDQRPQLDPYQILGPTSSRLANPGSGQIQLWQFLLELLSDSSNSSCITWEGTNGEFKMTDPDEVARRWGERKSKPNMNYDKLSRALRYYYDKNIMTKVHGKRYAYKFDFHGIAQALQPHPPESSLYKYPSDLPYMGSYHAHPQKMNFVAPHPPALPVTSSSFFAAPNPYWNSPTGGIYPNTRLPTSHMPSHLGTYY
Summary of the method: as §1

[5] = target: ELF1 (Homo sapiens, UniProt P32519 1-619); conditions: protein: recombinant; tags: N-terminal GST; dsDNA, one strand shown
ELF1, sequence (P32519 whole entry): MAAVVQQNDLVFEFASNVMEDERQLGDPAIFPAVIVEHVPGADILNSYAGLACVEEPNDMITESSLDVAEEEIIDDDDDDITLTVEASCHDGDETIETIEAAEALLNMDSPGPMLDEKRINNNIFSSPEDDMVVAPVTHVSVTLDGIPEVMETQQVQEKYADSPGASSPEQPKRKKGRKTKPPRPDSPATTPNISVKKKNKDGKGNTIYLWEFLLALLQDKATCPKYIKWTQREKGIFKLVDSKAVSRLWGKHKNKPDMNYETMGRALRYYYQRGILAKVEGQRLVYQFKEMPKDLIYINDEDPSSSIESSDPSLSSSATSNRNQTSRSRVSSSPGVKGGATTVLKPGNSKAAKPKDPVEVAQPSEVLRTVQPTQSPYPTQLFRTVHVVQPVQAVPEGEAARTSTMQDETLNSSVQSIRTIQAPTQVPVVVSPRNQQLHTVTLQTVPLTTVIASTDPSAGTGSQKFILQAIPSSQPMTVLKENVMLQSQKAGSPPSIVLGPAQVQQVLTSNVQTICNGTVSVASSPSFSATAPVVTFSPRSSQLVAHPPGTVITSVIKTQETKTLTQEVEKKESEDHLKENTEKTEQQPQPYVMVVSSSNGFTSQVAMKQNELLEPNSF
Summary of the method: as §1

[6] = target: T5, EHF (Homo sapiens, UniProt Q9NZC4 1-300); conditions: protein: recombinant; tags: N-terminal GST; dsDNA, one strand shown
T5 sequence: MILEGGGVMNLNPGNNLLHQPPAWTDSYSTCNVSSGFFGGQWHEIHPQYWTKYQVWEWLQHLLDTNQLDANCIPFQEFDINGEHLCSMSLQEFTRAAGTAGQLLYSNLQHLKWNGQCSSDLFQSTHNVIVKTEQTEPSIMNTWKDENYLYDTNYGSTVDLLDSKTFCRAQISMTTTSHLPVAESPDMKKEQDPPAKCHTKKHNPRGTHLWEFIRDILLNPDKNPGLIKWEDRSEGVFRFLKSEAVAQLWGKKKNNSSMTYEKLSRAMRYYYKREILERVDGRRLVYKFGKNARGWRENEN
Summary of the method: as §1

[7] = target: SPI1 (Homo sapiens, UniProt P17947 1-270); conditions: protein: recombinant; tags: N-terminal GST; dsDNA, one strand shown
Summary of the method: as §1

[8] = target: SPIB (Homo sapiens, UniProt Q01892 1-262); conditions: protein: recombinant; tags: N-terminal GST; dsDNA, one strand shown
SPIB, sequence (Q01892 whole entry): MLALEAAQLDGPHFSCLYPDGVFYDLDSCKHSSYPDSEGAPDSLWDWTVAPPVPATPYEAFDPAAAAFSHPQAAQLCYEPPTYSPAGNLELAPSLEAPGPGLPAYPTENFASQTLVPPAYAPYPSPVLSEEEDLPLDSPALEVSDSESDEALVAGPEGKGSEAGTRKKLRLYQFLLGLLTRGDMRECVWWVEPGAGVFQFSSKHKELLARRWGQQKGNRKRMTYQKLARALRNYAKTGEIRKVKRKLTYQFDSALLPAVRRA
Summary of the method: as §1

[9] = target: T6, ELK3 (Homo sapiens, UniProt P41970 1-407); conditions: protein: recombinant; tags: N-terminal GST; dsDNA, one strand shown
T6 sequence: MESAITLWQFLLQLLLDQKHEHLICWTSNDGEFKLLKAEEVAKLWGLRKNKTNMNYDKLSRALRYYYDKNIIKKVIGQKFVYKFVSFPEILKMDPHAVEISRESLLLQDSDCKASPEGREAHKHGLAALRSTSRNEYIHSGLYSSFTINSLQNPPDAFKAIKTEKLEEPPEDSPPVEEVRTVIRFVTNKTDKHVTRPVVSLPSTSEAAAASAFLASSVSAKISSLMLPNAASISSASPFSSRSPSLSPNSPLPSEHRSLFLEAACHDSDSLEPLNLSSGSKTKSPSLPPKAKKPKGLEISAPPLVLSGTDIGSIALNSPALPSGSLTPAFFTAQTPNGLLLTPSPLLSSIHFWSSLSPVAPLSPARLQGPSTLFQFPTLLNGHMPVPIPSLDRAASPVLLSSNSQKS
Summary of the method: as §1

[10] = target: T7, FEV (Homo sapiens, UniProt Q99581 1-238); conditions: protein: recombinant; tags: N-terminal GST; dsDNA, one strand shown
T7 sequence: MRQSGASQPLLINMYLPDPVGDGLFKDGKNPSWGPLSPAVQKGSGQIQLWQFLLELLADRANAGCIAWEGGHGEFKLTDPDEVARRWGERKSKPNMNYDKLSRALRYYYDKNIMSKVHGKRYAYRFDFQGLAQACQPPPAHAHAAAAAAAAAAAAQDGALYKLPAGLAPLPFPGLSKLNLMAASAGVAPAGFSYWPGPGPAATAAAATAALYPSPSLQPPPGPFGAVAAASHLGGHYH
Summary of the method: as §1

[11] = target: ETV5 (Homo sapiens, UniProt P41161 1-510); conditions: protein: recombinant; tags: N-terminal GST; dsDNA, one strand shown
ETV5, sequence (P41161 whole entry): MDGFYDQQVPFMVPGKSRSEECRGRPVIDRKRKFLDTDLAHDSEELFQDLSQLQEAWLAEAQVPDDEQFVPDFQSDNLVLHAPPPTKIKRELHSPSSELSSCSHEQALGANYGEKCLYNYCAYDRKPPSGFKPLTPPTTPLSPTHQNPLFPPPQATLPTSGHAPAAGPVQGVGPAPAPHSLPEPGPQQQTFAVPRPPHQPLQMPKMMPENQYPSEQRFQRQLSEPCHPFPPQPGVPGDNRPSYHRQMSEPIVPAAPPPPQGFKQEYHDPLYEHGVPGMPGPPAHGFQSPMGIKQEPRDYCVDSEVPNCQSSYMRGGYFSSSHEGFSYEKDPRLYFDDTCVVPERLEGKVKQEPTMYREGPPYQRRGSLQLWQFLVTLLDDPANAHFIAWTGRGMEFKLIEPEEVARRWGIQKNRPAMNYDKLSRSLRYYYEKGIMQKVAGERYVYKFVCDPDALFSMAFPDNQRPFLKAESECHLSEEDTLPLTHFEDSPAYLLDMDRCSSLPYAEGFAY
Summary of the method: as §1

[12] = target: HSF1 (Homo sapiens, UniProt Q00613 1-529); conditions: protein: recombinant; tags: N-terminal GST; chain copies: 3; dsDNA, one strand shown
HSF1, sequence (Q00613 whole entry): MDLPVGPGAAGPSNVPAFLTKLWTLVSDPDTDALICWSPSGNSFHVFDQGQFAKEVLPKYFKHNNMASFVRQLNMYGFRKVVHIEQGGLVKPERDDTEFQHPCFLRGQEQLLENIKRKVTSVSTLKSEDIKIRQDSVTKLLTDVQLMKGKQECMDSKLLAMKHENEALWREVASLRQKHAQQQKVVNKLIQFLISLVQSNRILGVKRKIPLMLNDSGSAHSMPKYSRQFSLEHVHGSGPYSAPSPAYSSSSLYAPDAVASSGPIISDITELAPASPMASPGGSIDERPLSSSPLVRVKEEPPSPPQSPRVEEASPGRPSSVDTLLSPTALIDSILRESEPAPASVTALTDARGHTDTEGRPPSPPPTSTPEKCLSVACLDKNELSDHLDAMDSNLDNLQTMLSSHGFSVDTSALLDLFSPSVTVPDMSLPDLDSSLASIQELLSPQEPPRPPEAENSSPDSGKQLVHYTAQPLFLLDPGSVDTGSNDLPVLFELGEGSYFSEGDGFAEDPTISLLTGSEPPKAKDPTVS
Summary of the method: as §1

[13] = target: T8, SPIC (Homo sapiens, UniProt Q8N5J4 1-248); conditions: protein: recombinant; tags: N-terminal GST; dsDNA, one strand shown
T8 sequence: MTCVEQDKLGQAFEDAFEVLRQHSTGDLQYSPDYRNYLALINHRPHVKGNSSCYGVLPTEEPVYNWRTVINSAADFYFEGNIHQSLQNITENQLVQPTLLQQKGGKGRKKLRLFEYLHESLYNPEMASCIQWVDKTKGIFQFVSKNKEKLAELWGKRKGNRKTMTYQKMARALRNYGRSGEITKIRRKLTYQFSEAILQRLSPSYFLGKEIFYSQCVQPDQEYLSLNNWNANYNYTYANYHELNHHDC
Summary of the method: as §1

[14] = target: ELF4 (Homo sapiens, UniProt Q99607 1-663); conditions: protein: recombinant; tags: N-terminal GST; dsDNA, one strand shown
ELF4, sequence (Q99607 whole entry): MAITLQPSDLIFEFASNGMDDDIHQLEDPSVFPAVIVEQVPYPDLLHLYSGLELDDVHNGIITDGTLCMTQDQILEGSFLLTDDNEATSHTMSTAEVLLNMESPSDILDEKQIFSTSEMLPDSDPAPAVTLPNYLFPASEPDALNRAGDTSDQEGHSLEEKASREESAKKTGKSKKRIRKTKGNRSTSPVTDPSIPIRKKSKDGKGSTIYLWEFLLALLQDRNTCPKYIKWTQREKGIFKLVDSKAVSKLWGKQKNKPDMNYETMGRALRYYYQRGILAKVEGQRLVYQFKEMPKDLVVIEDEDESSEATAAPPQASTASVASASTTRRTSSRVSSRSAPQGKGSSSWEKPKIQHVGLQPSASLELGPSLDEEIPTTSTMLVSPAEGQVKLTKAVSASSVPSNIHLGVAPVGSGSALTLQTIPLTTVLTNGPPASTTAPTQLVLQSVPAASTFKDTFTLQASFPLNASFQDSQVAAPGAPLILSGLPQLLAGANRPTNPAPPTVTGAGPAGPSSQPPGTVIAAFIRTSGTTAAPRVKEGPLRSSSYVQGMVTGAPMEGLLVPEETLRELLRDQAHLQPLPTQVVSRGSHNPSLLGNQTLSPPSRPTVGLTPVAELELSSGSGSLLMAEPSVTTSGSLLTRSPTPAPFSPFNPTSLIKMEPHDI
Summary of the method: as §1

[15] = target: T9, ELK4 (Homo sapiens, UniProt P28324-2 1-405); conditions: protein: recombinant; tags: N-terminal GST; dsDNA, one strand shown
T9 sequence: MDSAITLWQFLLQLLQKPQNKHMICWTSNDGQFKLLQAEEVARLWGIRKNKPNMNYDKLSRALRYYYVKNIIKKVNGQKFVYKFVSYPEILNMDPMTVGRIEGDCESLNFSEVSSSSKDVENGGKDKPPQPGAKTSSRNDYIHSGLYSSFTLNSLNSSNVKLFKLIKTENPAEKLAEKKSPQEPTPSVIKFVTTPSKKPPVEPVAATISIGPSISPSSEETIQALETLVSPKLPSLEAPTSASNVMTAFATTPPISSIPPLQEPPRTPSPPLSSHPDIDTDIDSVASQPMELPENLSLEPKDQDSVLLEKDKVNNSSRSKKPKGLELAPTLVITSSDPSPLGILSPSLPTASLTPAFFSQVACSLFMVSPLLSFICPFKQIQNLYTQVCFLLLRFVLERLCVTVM
Summary of the method: as §1

[16] = target: T10, ETV2 (Homo sapiens, UniProt O00321 1-342); conditions: protein: recombinant; tags: N-terminal GST; dsDNA, one strand shown
T10 sequence: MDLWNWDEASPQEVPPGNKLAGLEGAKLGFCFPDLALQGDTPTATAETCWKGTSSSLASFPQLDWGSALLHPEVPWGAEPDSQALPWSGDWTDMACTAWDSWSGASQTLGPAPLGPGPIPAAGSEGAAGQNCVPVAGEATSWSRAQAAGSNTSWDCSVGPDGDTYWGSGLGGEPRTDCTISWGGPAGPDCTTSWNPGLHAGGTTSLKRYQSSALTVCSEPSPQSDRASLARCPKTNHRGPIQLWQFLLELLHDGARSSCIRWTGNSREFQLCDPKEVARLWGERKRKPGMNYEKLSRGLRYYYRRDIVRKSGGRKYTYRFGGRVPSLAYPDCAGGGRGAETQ
Summary of the method: as §1

[17] = target: T11, ELF3 (Homo sapiens, UniProt P78545 1-371); conditions: protein: recombinant; tags: N-terminal GST; dsDNA, one strand shown
T11 sequence: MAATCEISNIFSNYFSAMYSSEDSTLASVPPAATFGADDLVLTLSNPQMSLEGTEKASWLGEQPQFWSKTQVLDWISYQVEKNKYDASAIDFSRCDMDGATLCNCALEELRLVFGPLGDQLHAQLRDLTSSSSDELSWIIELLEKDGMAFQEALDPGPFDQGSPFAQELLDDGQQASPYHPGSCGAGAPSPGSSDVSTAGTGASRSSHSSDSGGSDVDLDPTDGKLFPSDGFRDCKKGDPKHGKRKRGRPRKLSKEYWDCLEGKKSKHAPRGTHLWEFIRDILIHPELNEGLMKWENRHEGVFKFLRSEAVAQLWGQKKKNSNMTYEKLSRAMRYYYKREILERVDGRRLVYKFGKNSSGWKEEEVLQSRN
Summary of the method: as §1

[18] = target: CRX (Homo sapiens, UniProt O43186 1-299); conditions: protein: recombinant; tags: N-terminal GST; dsDNA, one strand shown
CRX, sequence (O43186 whole entry): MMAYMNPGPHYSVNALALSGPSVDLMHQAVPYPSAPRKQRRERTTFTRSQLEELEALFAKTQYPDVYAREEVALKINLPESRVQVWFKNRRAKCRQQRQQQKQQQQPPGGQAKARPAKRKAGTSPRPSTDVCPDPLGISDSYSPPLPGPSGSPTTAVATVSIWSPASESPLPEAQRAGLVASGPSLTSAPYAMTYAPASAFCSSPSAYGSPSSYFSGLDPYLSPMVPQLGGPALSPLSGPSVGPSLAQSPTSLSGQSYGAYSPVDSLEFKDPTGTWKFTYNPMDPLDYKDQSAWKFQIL
Summary of the method: as §1

[19] = target: ETV1 (Homo sapiens, UniProt P50549 1-477); conditions: protein: recombinant; tags: N-terminal GST; dsDNA, one strand shown
ETV1, sequence (P50549 whole entry): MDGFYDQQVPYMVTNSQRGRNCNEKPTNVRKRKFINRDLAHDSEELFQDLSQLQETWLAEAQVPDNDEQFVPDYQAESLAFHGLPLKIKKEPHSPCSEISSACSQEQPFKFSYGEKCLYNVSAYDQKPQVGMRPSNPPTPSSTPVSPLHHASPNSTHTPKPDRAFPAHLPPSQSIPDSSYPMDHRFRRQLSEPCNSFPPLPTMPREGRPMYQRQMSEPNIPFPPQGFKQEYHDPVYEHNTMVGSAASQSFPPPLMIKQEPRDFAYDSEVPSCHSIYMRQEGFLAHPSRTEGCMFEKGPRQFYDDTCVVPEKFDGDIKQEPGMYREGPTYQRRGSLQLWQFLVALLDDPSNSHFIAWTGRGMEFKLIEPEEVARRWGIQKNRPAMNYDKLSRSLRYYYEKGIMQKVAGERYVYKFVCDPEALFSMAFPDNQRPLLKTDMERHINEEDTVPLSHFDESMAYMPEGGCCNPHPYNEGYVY
Summary of the method: as §1

For TATAAG, the binding signal [1] was 1.15 fold enrichment (6-mer frequency, TF over GST control), the binding signal [2] was 1.23 fold enrichment (6-mer frequency, TF over GST control) and the binding signal [3] was 1.16 fold enrichment (6-mer frequency, TF over GST control). The binding signal [4] was 1.12 fold enrichment (6-mer frequency, TF over GST control), the binding signal [5] was 1.17 fold enrichment (6-mer frequency, TF over GST control) and the binding signal [6] was 1.1 fold enrichment (6-mer frequency, TF over GST control). The binding signal [7] was 1.13 fold enrichment (6-mer frequency, TF over GST control), the binding signal [8] was 1.12 fold enrichment (6-mer frequency, TF over GST control) and the binding signal [9] was 1.24 fold enrichment (6-mer frequency, TF over GST control). The binding signal [10] was 1.05 fold enrichment (6-mer frequency, TF over GST control), the binding signal [11] was 1.12 fold enrichment (6-mer frequency, TF over GST control) and the binding signal [12] was 1.51 fold enrichment (6-mer frequency, TF over GST control). The binding signal [13] was 1.1 fold enrichment (6-mer frequency, TF over GST control), the binding signal [14] was 1.15 fold enrichment (6-mer frequency, TF over GST control) and the binding signal [15] was 1.08 fold enrichment (6-mer frequency, TF over GST control). The binding signal [16] was 1.22 fold enrichment (6-mer frequency, TF over GST control), the binding signal [17] was 1.23 fold enrichment (6-mer frequency, TF over GST control) and the binding signal [18] was 2.08 fold enrichment (6-mer frequency, TF over GST control). For the same sequence, the binding signal [19] was 1.15 fold enrichment (6-mer frequency, TF over GST control).
